# Experimental data taken from the supplement of paper PMC6555819.
# System: PPARa:RXRa (NR concentration 270 nM, RXRa partner concentration 90 nM)
# Assay: PBM binding z-score (relative to random genomic background probes); higher = stronger binding; sequences stand for … in GC…GCGATTGACAGCGTAGAATGAAGG
# Experimental: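 Protein-binding microarray (Agilent 4x180K custom design, double-stranded 60-nt probes: 5' GC cap, 34-nt variable region, 24-nt constant primer region; full probe sequence given). Purified or IVT nuclear receptor:RXRα heterodimers (3:1 NR:RXRα, mostly 270:90 nM) or homodimers were incubated for 1 h in PBS with 2% milk and no ligand, then detected with Alexa488 antibodies. Fluorescence from o1-orientation probes (~5 replicates averaged) was converted to z-scores against 500 random hg19 background probes. Variable regions are seed direct-repeat (DR0–DR5) sites, all their single-nucleotide variants and half-site ablations.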
row,Sequence,PBM binding z-score
1,CGAACTAGGTCGAGGACAGTGAATCTCCGCACGC,1.75
2,CCTACTCGGCCAAAAAGGTCATTGATGCCGATAA,4.87
3,CGCACTAGGTCATCCAGGACAGTGAATACATTGA,4.49
4,TCTAGTTGGTCAAAGGTCACGCACTCGAAATGCG,6.76
5,TATACAAGGTCAAAGGCCAGAGTACGAATGTCGA,6.24
6,GCTTACGGGTCCAAGGTTATAGCATGAATAGAAT,1.78
7,TCTCGGAGGACACCAAAGGTCAGAGCTCGACATC,3.65
8,CATACAGGGTCGGCTAGGCCAGAGTAGGGACGGC,0.514
9,ATCGAAAGGTCGACGCGGTGAGTATACACCGTTT,3.97
10,CCGACTGGGGCAAGGTCACCATAACGCACAGCCA,4.2
11,ACTCGGATGACAAAGGTCAGAGCTACGCCAGTGA,4.38
12,GCTTAAGGGTCAAAGGTTATAGCATGAATAGAAT,7.18
13,TGTCAATGTTCAAAGGTAACGTAAGTATCCACAC,1.3
14,CAAACCAGGTCACAGAGGTCAAAGTCCGTGCGTA,6.49
15,TACCCTAGGTCATTCAGGGGCCAGTATAGAAAGC,3.81
16,AGAATGAGGTTAAGTTCAGGGAAACAGAATACAT,4.63
17,CCTTACGGGTAACGAGGTTATAGCACGACGAGCG,1.62
18,AGAATGAGGTCACCAAAGATCAGGGAAACGCTTG,6.33
19,AGAATGAGGTCATACGTAGATCAGGGAAGAAAGT,6.29
20,CAAACTAGGTCACGAGAGGTCAAAGTCGAATGAC,6.78

row,Sequence,PBM binding z-score
1,CCTAGTTGGTCAAGGTCACACCCGCTATAGGTAC,3.85
2,CAAACTAGGTCAAGGTCTAAGTCGGTTTGTGCCA,4.92
3,TCTGCTAGGTCATCGATGGTCAGCTAATCTGCTA,3.2
4,TGTCAACGTTCAAAGGTAACGTAAGTATCCACAC,1.49
5,AATACAGGGTAACTAGGCCAGAGTAGGTACGAAT,2.01
6,ATATGTAGGTTACATCCGGGTCATCCAGGCTATG,4.41
7,ACTTACGGGTCTACGAGGTTATAGCACGCGTATA,1.2
8,AGAATGGGGTTATACGTAGATCAGGGAAGAAAGT,5.16
9,CTATGTAGGTTAAGGGAGTCATTCAGTTTGAAAG,3.21
10,TCTAGTTGGTCTAAGGTCACACACTCGAAATGCG,4.7
11,TCTGCTAGGTCAACGTTGGTCAGCTAATCTGCTA,3.2
12,AGTCAAAGTGCATCTAGGTAACGTAAGATATGCT,1.21
13,CGTCCAAGGTCATAGAGGTCAGTGAATGCCGAGT,5.85
14,ATATGTAGGTTGGGGTCATTCAGAAAGTAGGGAA,6.11
15,AGTCAAAGTTCAGGACGAGGTAACGTTAAGCACG,3.34
16,CAAACAAGGTCACCGGAAGGTCAAAGTCCGCATG,6.58
17,GCTGCTAGGTCAACTGATGGTCAACTAAAGCTCG,3.72
18,CACACTAGGTCACAGAGGTCAAAGTCCGTGCGTA,6.51
19,TAGCCTAGGTCATGCGGGACAGTATAGTGTCGGC,3.53
20,TAGCCTAGGTCACATCGGGCCAGTATACGCTATA,3.16
